# Results published in the supplement of paper PMC3334620.
# Whole data set: some 33,000 sequences, median “E-score (-0.5 to 0.5)” near -0.036, cut for the highest 2% near 0.37. The list comes from a sample in which the highest values are over-represented; it also holds similar and randomly drawn sequences.
# Target: T1, Yer064c (UniProt P40041)
# T1 sequence: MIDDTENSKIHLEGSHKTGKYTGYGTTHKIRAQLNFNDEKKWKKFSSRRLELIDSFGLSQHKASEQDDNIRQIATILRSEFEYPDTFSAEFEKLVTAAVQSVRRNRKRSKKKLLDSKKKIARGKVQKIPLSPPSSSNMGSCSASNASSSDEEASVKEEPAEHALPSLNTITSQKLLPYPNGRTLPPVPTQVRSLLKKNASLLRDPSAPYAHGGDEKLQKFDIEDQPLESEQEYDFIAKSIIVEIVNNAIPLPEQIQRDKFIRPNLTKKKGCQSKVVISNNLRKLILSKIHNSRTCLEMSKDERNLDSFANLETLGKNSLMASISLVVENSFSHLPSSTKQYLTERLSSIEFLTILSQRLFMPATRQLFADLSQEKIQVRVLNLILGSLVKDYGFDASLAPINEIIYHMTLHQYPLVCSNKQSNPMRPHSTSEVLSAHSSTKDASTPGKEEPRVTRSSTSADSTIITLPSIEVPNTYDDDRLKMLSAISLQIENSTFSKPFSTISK
# Assay: PBM E-score (8-mer binding enrichment) (E-score (-0.5 to 0.5)); higher = stronger / more preferred TF binding
# Conditions: protein concentration: 200 nM; construct: GST-full length
# Description: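 Universal 'all 10-mer' protein binding microarrays (Agilent AMADID 015681) probed with GST-tagged S. cerevisiae TFs (full-length or DBD) made by in vitro transcription/translation (PURExpress), about 100-200 nM. Bound TF was detected with fluorescent anti-GST. Each ungapped 8-mer (which stands for itself and its reverse complement) is scored by the PBM enrichment score (E-score), a modified Wilcoxon-Mann-Whitney statistic from -0.5 to +0.5, computed with the Universal PBM Analysis Suite. Scale: above 0.35 generally sequence-specific binding.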
row,Sequence,PBM E-score
1,GACTACGC,0.391
2,AATCATCT,0.453
3,GAATCAGA,0.402
4,CCGAGTCC,0.195
5,CATGAATG,0.197
6,ACTCAATC,0.404
7,ATTGAGTC,0.479
8,AATGGACC,0.0237
9,GCGTCAAC,-0.156
10,ATCGATGC,-0.198
11,GATGAGTA,0.429
12,GGTCTTAC,0.131
13,ACCTTGGA,-0.0702
14,CATTCACG,0.0972
15,AATAGCTA,-0.0209
16,ATCGCCTG,-0.012
17,ATCACCCA,0.135
18,AATAATCC,0.0648
19,CCTCACCC,-0.213
20,AAAGTGCC,-0.0752
21,ATTAGAAT,0.186
22,AAATCATC,0.403
23,AATTGACT,0.391
24,GCGCGACA,-0.0346
25,GGTCGTCA,0.00372

row,Sequence,PBM E-score
1,CGAGACTC,0.369
2,AACCGTGT,0.0249
3,CCGTATGC,-0.167
4,CGGAATCC,-0.0704
5,CGGGAGTC,0.413
6,AGTGAGTG,0.0771
7,GCAGACTA,0.309
8,AATTCATA,0.0256
9,ATGTAGTA,0.0442
10,ATTCCAGG,0.118
11,ATTCCATA,-0.0291
12,ACCCACCC,0.111
13,CTCAATCA,0.402
14,ACCTCCAA,0.0762
15,ATACTCTC,0.00838
16,AACGTGGG,-0.189
17,CTTTCCCC,-0.153
18,CATAGGCC,-0.158
19,CTAAGTCA,0.449
20,CGGCTGCA,-0.189
21,AAATTTCC,-0.0423
22,ACACGTGC,-0.0356
23,GACGAAGA,0.0944
24,GAGCGTCA,-0.0316
25,AGTCACTG,0.457

row,Sequence,PBM E-score
1,CAGTGAAA,0.0766
2,GTGTGCGA,0.0296
3,ACCTGGTC,-0.12
4,AATTATGA,0.248
5,GGACGACC,-0.23
6,ACGACGAT,0.023
7,CTTGACGC,-0.268
8,AAAGTCCC,-0.235
9,CGAGATTC,0.0578
10,AAGCGACC,-0.161
11,AGCCATTC,0.0873
12,AGACATAT,0.137
13,GTGCGGCA,-0.143
14,AAGTCAGA,0.341
15,TCGAATCA,0.369
16,ATTCCTAA,0.183
17,CCCTCTTA,-0.103
18,CGACTCCC,0.404
19,AATCACCC,0.426
20,CTCAAATC,0.158
21,GACAGTCA,0.409
22,GGAACCAA,-0.106
23,CAACTAAC,0.132
24,CGTCAAGA,-0.229
25,GAGTCGCC,0.439

row,Sequence,PBM E-score
1,GCACCCCA,-0.26
2,GACCGAAC,-0.059
3,AGCGAGGC,-0.282
4,AGCTGTCG,-0.196
5,CATGTCTA,0.205
6,ATGAGGGG,-0.125
7,CAAGCGAC,-0.0326
8,TAGCCACA,0.14
9,AACATTAA,-0.00496
10,ATACCCGA,-0.0409
11,CTAAGGTA,0.105
12,AGGTAGGG,-0.121
13,GACTCGAC,0.391
14,TATTTGCA,0.0422
15,ATTGGACA,-0.0986
16,CACTCTTA,-0.016
17,CGACTCTA,0.343
18,CGTGATAC,-0.131
19,AGTCAGTC,0.442
20,GAGTTGCC,-0.149
21,AGTACACA,0.239
22,GGACTCTA,0.193
23,GTGCACCA,-0.178
24,AATTAGTA,0.103
25,GGAGTCAA,0.431

row,Sequence,PBM E-score
1,ACCATACA,-0.0449
2,AACGACTG,0.133
3,AAGTCGGC,-0.0537
4,GAATCAAA,0.268
5,ATTCATCG,0.205
6,AGCGCTGA,0.0781
7,GAGATTCA,0.238
8,AAAGACTT,0.294
9,ACGCACGG,-0.192
10,AGGTAACG,-0.0878
11,CGAGTCCG,0.272
12,CTACTCAG,0.132
13,GAGCTTCA,-0.142
14,ATGTAAGC,-0.0792
15,CTGAATTA,0.0399
16,AACCAACC,-0.128
17,CTTGAGAA,0.136
18,AGAAGACT,0.368
19,TAGCTAAA,0.0446
20,TACTTCTA,0.0324
21,AACTCAAC,0.123
22,ATTGAATC,0.375
23,AATAAGAC,0.175
24,CTTGACCC,-0.164
25,GGAGACCA,-0.176

row,Sequence,PBM E-score
1,AGGTAGGC,-0.231
2,TACGACGA,0.071
3,AGTAATCG,0.186
4,ACGGACCA,-0.125
5,CTATGGAA,0.0704
6,CTCAGTCA,0.436
7,AATATCCG,-0.0742
8,AAGTCAAG,0.283
9,AAACATTG,-0.0364
10,CTGCTAGA,0.00564
11,AACGAGAC,0.0315
12,GGTAGGGA,-0.0117
13,GATAATAA,-0.0817
14,ATGGAGTC,0.398
15,ACAGAGTG,0.0565
16,CGTCAACC,-0.225
17,TGAGTCCA,0.397
18,ATAAAACC,0.0678
19,CATCGGCC,-0.0369
20,ACTTAGTA,0.162
21,GGAAGTCA,0.426
22,AGGACTTG,0.0575
23,CATCACCG,0.156
24,TACAGTAA,0.128
25,AGGACTTA,0.234

row,Sequence,PBM E-score
1,TACTCAAA,0.201
2,CGCGAGCC,0.0358
3,ATAGGATG,0.0522
4,ATCAGAAC,0.127
5,CGAGAGTC,0.421
6,CAATCGAC,0.0905
7,CAGGTTGA,0.0225
8,ACAAGTCA,0.374
9,CCGAGCAA,-0.287
10,GAGCCATA,0.366
11,CATGGCCG,-0.31
12,GGTGACTA,0.486
13,TGATTACA,0.41
14,GGTAGTAA,0.0578
15,ACGGCCTG,-0.12
16,GGGAATGA,0.0959
17,CCGAGTCA,0.467
18,GGTAATCA,0.433
19,CTCTGGTC,-0.00298
20,GAGACTAA,0.413
21,AACTCTGA,0.186
22,ACACTCCG,-0.136
